According to PubChem BioAssay (NCI):
About 83,000 compounds went through this panel and 20% of them were active in at least one assay; those are over-represented in the sample as a whole.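 Cell lines were cultured in 96-well plates, exposed to a single compound concentration, and assessed for percent growth 48 hours later.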 Calls of active or inactive are those of the source. How the source made its calls: active means growth percent below 10; inactive means the rest.

Columns and labels:
Experiment in all cases: NCI-60 one-dose screen, 48 h (100 = growth as untreated, 0 = no growth, -100 = all killed)
Conditions in all cases: 10 µM unless noted
DU-145 prostate = test system: DU-145 prostate
K-562 leukemia = test system: K-562 leukemia
MALME-3M melanoma = test system: MALME-3M melanoma
MDA-MB-231 breast = test system: MDA-MB-231 breast
RXF 393 renal = test system: RXF 393 renal
SF-268 CNS = test system: SF-268 CNS
SF-295 CNS = test system: SF-295 CNS
SF-539 CNS = test system: SF-539 CNS
UACC-257 melanoma = test system: UACC-257 melanoma
M14 melanoma = test system: M14 melanoma

Measured: growth

COc1ccc(C(=O)c2cc3c(N)c(C(=O)Nc4ccc(C)cc4)sc3nc2C)cc1
inactive: DU-145 prostate 17.3% | K-562 leukemia 13.6% | MALME-3M melanoma 36.1% | MDA-MB-231 breast 22% | SF-268 CNS 39.4% | UACC-257 melanoma 58.1% | M14 melanoma 17.3%
active: RXF 393 renal -20.4% | SF-295 CNS 10% | SF-539 CNS -16%

CCN(CC)CCCCCNc1cc(OC(=O)c2ccc(Cl)cc2)cc2cccnc12
inactive: DU-145 prostate 114% | K-562 leukemia 75.3% | MALME-3M melanoma 61% | MDA-MB-231 breast 85.8% | RXF 393 renal 98.9% | SF-268 CNS 114% | SF-295 CNS 120% | SF-539 CNS 104% | UACC-257 melanoma 95.9% | M14 melanoma 102%

Nc1cnc(C(=O)NNc2nc3cc(F)ccc3n3cccc23)cn1
inactive: DU-145 prostate 37.8% | K-562 leukemia 23.7% | MALME-3M melanoma 59.9% | MDA-MB-231 breast 35.9% | RXF 393 renal 70.6% | SF-268 CNS 36% | SF-295 CNS 12.7% | SF-539 CNS 33.9% | UACC-257 melanoma 50.9% | M14 melanoma 23.3%

CCN(CC)CCn1c2ccc(OC)cc2c2sc3cc(OC)ccc3c(=O)c21
inactive: DU-145 prostate 44.9% | MDA-MB-231 breast 40.5% | RXF 393 renal 12.7% | SF-268 CNS 38.5% | SF-295 CNS 18.9% | SF-539 CNS 22.7% | UACC-257 melanoma 41.3%
active: K-562 leukemia 4.61% | MALME-3M melanoma -27% | M14 melanoma -77.9%

Cc1cc(C(=O)O)c(C)n1-c1cccc(C(=O)O)c1
inactive: DU-145 prostate 16.9% | K-562 leukemia 63.3% | MALME-3M melanoma 113% | MDA-MB-231 breast 96.8% | RXF 393 renal 61.8% | SF-268 CNS 84.5% | SF-295 CNS 61.3% | SF-539 CNS 102% | UACC-257 melanoma 70.1% | M14 melanoma 90.9%

N#CSCC1CC(O)(c2ccccc2)CC(c2ccc(F)cc2)O1 (stereo not given)
inactive: K-562 leukemia 20.7% | MALME-3M melanoma 29.1% | SF-539 CNS 21% | UACC-257 melanoma 69.1%
active: DU-145 prostate -27.8% | MDA-MB-231 breast -1.42% | RXF 393 renal -35.3% | SF-268 CNS -26.3% | SF-295 CNS -17.2% | M14 melanoma -35.6%

Clc1ccc2c(NC3CCC(N4CCOCC4)CC3)ccnc2c1 (stereo not given)
inactive: DU-145 prostate 90.9% | K-562 leukemia 48.6% | MALME-3M melanoma 89.3% | MDA-MB-231 breast 81.7% | RXF 393 renal 90.3% | SF-268 CNS 108% | SF-295 CNS 47.1% | SF-539 CNS 91.4% | UACC-257 melanoma 56.6% | M14 melanoma 84%

CC1CCN(S(=O)(=O)c2ccc(S(=O)(=O)N3CCCC(c4nc5c(nnn5Cc5cccc(Cl)c5)c(=O)[nH]4)C3)cc2)CC1 (stereo not given)
inactive: DU-145 prostate 59.8% | K-562 leukemia 20.1% | MALME-3M melanoma 46.7% | MDA-MB-231 breast 73% | RXF 393 renal 15.8% | SF-268 CNS 51.9% | SF-295 CNS 63.6% | SF-539 CNS 49.7% | UACC-257 melanoma 54.2% | M14 melanoma 16.9%

O=C(N(c1ccccc1)c1ccccc1)n1cc(I)c2nc(Cl)nc(Cl)c21
inactive: DU-145 prostate 43.3% | K-562 leukemia 20.8% | MALME-3M melanoma 73.4% | MDA-MB-231 breast 67.6% | RXF 393 renal 40.1% | SF-268 CNS 34.3% | SF-295 CNS 48.2% | SF-539 CNS 56.8% | UACC-257 melanoma 53.7% | M14 melanoma 57.4%

O=C1C(Cl)=C(NCCCCCCNC2=C(Cl)C(=O)c3ccccc3C2=O)C(=O)c2ccccc21
inactive: DU-145 prostate 104% | K-562 leukemia 69.7% | MALME-3M melanoma 88.8% | MDA-MB-231 breast 78.2% | RXF 393 renal 123% | SF-268 CNS 98.2% | SF-295 CNS 114% | SF-539 CNS 115% | UACC-257 melanoma 75% | M14 melanoma 87.9%

CC(C)=CC(=O)OCC(=O)O[C@@H]1C[C@]2(C(C)C)O[C@@]1(C)[C@@H]1CC[C@@H](C)[C@H]1[C@@H]2OC(=O)/C=C/c1ccccc1
inactive: DU-145 prostate 96.8% | K-562 leukemia 60.7% | MALME-3M melanoma 99.8% | MDA-MB-231 breast 90.9% | SF-268 CNS 62.3% | SF-295 CNS 95.4% | SF-539 CNS 104% | UACC-257 melanoma 86.8% | M14 melanoma 88.1%
active: RXF 393 renal 1.65%

C=C1C(=O)O[C@H]2[C@H]1CC/C(COC(=O)/C=C\C(=O)NCc1ccc(Cn3c(=O)sn(CCI)c3=O)cc1)=C\CC[C@@]1(C)O[C@@H]21
inactive: DU-145 prostate 34.4% | MDA-MB-231 breast 64.6% | RXF 393 renal 11.6% | SF-268 CNS 70.2% | SF-295 CNS 105% | SF-539 CNS 52% | UACC-257 melanoma 67.7% | M14 melanoma 36.2%
active: K-562 leukemia 4.34% | MALME-3M melanoma -30%

CCOC(=O)NC(C)C
inactive: DU-145 prostate 120% | K-562 leukemia 87.6% | MALME-3M melanoma 104% | MDA-MB-231 breast 112% | RXF 393 renal 77.4% | SF-268 CNS 109% | SF-295 CNS 118% | SF-539 CNS 95.9% | UACC-257 melanoma 95% | M14 melanoma 102%
